biological target: Epidermal growth factor receptor (Homo sapiens) (UniProt P00533); test: compounds binding epidermal growth factor receptor – biochemical, small-molecule microarray, 635 nm fluorescence, primary screen (AID 1104); details: EGFR binding, higher = more signal;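 note: score merges 667 nm emission intensity with spot signal to noise over triplicate slides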
Sequence (P00533 whole entry, looked up): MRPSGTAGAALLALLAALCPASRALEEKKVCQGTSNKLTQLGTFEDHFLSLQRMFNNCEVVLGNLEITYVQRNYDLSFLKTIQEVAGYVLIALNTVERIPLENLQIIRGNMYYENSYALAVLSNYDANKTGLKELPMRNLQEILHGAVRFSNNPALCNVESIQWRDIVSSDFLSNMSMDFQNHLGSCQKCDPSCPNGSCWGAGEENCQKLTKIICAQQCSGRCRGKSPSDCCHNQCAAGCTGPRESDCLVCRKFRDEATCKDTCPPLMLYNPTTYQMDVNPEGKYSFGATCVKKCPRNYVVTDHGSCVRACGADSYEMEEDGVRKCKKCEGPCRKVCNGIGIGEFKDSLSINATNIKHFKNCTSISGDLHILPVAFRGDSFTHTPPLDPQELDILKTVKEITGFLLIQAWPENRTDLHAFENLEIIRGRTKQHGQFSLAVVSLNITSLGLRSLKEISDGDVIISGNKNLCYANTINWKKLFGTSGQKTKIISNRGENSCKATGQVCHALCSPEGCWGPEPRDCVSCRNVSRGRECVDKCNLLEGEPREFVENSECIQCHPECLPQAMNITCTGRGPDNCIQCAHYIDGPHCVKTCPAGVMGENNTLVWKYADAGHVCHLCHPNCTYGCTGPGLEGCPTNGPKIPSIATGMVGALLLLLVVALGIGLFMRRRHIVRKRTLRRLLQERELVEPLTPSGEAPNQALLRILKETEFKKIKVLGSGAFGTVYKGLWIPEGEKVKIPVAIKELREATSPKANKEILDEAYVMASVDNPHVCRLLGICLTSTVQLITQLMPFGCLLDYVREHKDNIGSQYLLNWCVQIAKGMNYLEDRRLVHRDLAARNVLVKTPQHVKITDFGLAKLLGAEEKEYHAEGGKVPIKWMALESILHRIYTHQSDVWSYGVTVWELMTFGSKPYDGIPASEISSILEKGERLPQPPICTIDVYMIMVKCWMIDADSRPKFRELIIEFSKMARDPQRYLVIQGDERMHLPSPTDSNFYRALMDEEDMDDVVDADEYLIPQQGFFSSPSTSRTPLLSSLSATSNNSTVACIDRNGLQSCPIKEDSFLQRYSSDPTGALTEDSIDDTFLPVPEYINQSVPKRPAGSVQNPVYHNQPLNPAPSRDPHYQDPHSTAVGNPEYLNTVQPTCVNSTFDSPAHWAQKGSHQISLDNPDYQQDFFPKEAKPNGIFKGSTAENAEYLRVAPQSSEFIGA

| SMILES | composite z-score |
| --- | --- |
| CCCC1(C(=O)OC)C=C2C(=C(C)C(=O)C2C)CN1 (stereo not drawn) | 0.0023 |
| NCCCCCNC(=O)[C@@H]1C[C@@H]2C(=O)N[C@@H](CCCCN)C(=O)N2[C@@H]1c1ccc(O)cc1 | 1.13 |
| CCCN1C(=O)[C@]2(Cc3ccccc31)N=C(c1ccc(OCCCO)cc1)O[C@@H]2c1ccccc1 | -0.489 |
| CCN(CC)c1ccc(N2CC=CC34O[C@@H]5/C=C\CCCOC(=O)C5[C@H]3C(=O)N(C(C)CO)[C@@H]4C2=O)cc1 (stereo partly drawn) | -0.243 |
| NC(=O)[C@H]1[C@@H]2C(=O)O[C@@H](c3ccccc3)[C@@H](c3ccccc3)N2[C@@H](c2ccc(OCCO)cc2)[C@]12C(=O)Nc1ccc(C#CCCO)cc12 | 0.189 |
| CC(C)C(CO)N1C(=O)[C@@H]2[C@H]3C(=O)OCC=C[C@H]3OC23C=CCN(c2ccc(Cl)cc2)C(=O)[C@@H]13 (stereo partly drawn) | -0.627 |
| C=CCNC(=O)[C@@H]1[C@H]2C(=O)O[C@H](c3ccccc3)[C@H](c3ccccc3)N2[C@H](c2ccccc2OCCO)[C@@]12C(=O)Nc1ccc(C#CCC(C(=O)OC)C(=O)OC)cc12 | -0.114 |
| COc1ccc(C#Cc2ccc3c(c2)[C@]2(C(=O)N3)[C@H](C(=O)O)[C@H]3C(=O)O[C@H](c4ccccc4)[C@H](c4ccccc4)N3[C@@H]2c2ccc(O)cc2)cc1 | -0.165 |
| CCCC[C@@H](O)C1=C(COC)C[C@H]2C(=O)N(Cc3ccccc3)C(=O)[C@H]2[C@H]1CO | 0.26 |
| COC(=O)[C@@]1(Cc2ccc(F)cc2)[C@H]2c3cc(C(=O)N4CCCC4)n(Cc4ccc(C)c(F)c4F)c3C[C@H]2CN1C(=O)c1ccccc1 | -0.499 |
| C=CCNC(=O)[C@@H]1[C@H]2C(=O)O[C@H](c3ccccc3)[C@H](c3ccccc3)N2[C@H](c2ccc(O)cc2)[C@@]12C(=O)N(C(=O)OCCOC)c1ccc(C#CC3=CCCCC3)cc12 | 0.714 |
| C#Cc1cc2ccccc2oc1=O | -2.35 |
| COc1cc(NN2C(C(O)c3cc(OC)c(OC)c(OC)c3)C=CC3C(=O)N(C)C(=O)C32)cc(OC)c1OC (stereo not drawn) | 0.347 |
| CO[C@H]1O[C@H](CO)[C@@H](OC(=O)Nc2ccccc2)[C@H](OC(=O)c2cc3ccccc3[nH]2)[C@H]1OC(=O)c1cc2ccccc2[nH]1 | -0.551 |
| CCOC(=O)C[C@H]1[C@H](OC(=O)Cc2ccc3c(c2)OCO3)[C@@H](NC(=O)c2ccc3ccccc3n2)c2cc(OCCCO)ccc2N1C(=O)c1ccc2ccccc2n1 | 0.267 |
| COc1ccc(C#Cc2ccc3c(c2)[C@]2(C(=O)N3)[C@H](c3ccc(OCCO)cc3)N3[C@H](c4ccccc4)[C@H](c4ccccc4)OC(=O)[C@H]3[C@@H]2C(=O)NC[C@H](O)c2ccccc2)cc1 | 0.342 |
| NCCCCCNC(=O)[C@H]1C[C@H]2C(=O)N3CCC[C@H]3C(=O)N2[C@H]1c1cccc(OCCO)c1 | -0.525 |
| CO[C@H]1O[C@H](CO)[C@@H](OC(=O)Nc2ccc(Br)cc2)[C@@H]2OC(=O)[C@@H](Cc3ccccc3)C/C=C/C[C@H](Cc3ccccc3)C(=O)O[C@@H]12 | -0.265 |
| CCOC(=O)[C@@H]1CCCCN1C(=O)C(=O)OC | 0.243 |
| O=C(Cc1ccccc1)[C@H]1C2C=CCCC(c3ccccc3)=C2CN1Cc1ccccc1 (stereo partly drawn) | -0.097 |
| CCOC(=O)C[C@H]1[C@H](OC(=O)Cc2ccc3c(c2)OCO3)[C@@H](NC(=O)C2CCCCC2)c2cc(OCCCO)ccc2N1C(=O)c1ccccc1 | 0.073 |
| C=C[C@H](C)[C@H](OC(=O)Nc1ccc(SC)cc1)c1ccc(OCCO)cc1 | 0.183 |
| CCCCC(CC)C(O)C1C=CC2C(=O)N(c3ccccc3)C(=O)C2N1Nc1ccccc1F (stereo not drawn) | -0.187 |
| Cc1ccc(C(C)CC(O)C2C=CC3C(=O)N(c4ccccc4)C(=O)C3N2Nc2ccccc2)o1 (stereo not drawn) | 0.554 |
| CCOC(=O)C1=C[C@@H](C(C)(C)C)N(S(=O)(=O)c2ccc(C)cc2)[C@H]1c1cccc2ccccc12 | -0.138 |
| CC(C)N1C(=O)C[C@@](C(=O)NC2CC2)(c2ccc([N+](=O)[O-])cc2)[C@H]1c1ccc(CO)cc1 | -1.18 |
| COC(=O)c1c(CC[C@@H](CO)NC(=O)N2CCC[C@H]2Cn2cc(C3(O)CCCCC3)nn2)oc(C(C)=O)c1C(=O)OC | 0.197 |
| NC(=O)NCC#Cc1ccc2c(c1)[C@]1(C(=O)N2)[C@H](c2ccccc2OCCO)N2[C@H](c3ccccc3)[C@H](c3ccccc3)OC(=O)[C@H]2[C@@H]1C(=O)NC[C@H](O)c1ccccc1 | -0.895 |

Reference: PubChem BioAssay
